Data from the supplement of paper PMC10849652.
The full data set covers some 8,800 targets. This sample favours those with a hit. About 0.5% of all pairs of compound and target were hits. Unmarked numbers belong to inactive results.

Columns and labels:
Test in all cases: log2 fold change, soluble protein after heating vs DMSO (PISA); higher = thermal stabilisation; K562 lysate, 10 uM; active = over 0.2 and 3.5 SD of the protein, either way, in both replicates (recomputed)
[1] = compound: C=CC(=O)N1CCC[C@@H](n2nc(-c3ccc(Oc4ccccc4)cc3)c3c(N)ncnc32)C1 [ibrutinib]
Outline: (§1)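 Pellets of K562 cells were dounce-homogenised in PBS pH 7.4 with 1 mM MgCl2, and the crude extract was held at 1 mg/mL protein for a 30 min treatment with 10 μM compound. Aliquots were heated for 3 min over 48°C-58°C and pooled before NP-40 was added to 0.5% at 4°C. The supernatant from 21,000xg for 90 min was quantified by TMTpro 16plex LC-MS/MS with channel sums equalised. Values are reported from duplicates as log-two fold change in thermal stability relative to solvent controls.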

[2] = compound: CC(=O)c1cnc2ccc(-c3cc(Cl)c(O)c(Cl)c3)nc2c1N[C@H]1CC[C@H](CN(C)C)CC1
Outline: as §1

[3] = compound: CC(C)(C)Cn1c(N)nc2ccc(-c3[nH]c(C(C)(C)C)nc3-c3ccc(F)cc3)nc21 [ralimetinib]
Outline: as §1

[4] = compound: CC(C)(O)CC(=O)NCCn1ccc2ncnc(Nc3ccc(Oc4cccc(C(F)(F)F)c4)c(Cl)c3)c21
Outline: as §1

[5] = compound: CC(C)C1=C2N=C(C=C(N2N=C1)NCC3=CC=CC=C3)NCCCCCCN
Outline: as §1

[6] = compound: CC1=C(C(CC(=O)N1)C2=CC=C(C=C2)C(F)(F)F)C(=O)NC3=C(C=C4C(=C3)C=NN4)F
Outline: as §1

[7] = compound: CC1=C(C2=C(C=C1)C(=O)C3=CC=CC=C3N2CCCN)C
Outline: as §1

[8] = compound: CC1=C(C=C(C=C1)NC(=O)C2=CC(=CC=C2)C(C)(C)C#N)NC3=CC4=C(C=C3)N=CN(C4=O)C
Outline: as §1

[9] = compound: CC1=C(C=C(C=C1)NC(=O)C2=CC(=CC=C2)N(C)C)NC(=O)C3=CC=C(C=C3)O
Outline: as §1

[10] = compound: CC1=CC=C(C=C1)SC2=C3C=C(SC3=CN=C2)C(=O)N
Outline: as §1

[11] = compound: CCCS(=O)(=O)Nc1ccc(F)c(C(=O)c2c[nH]c3ncc(-c4ccc(Cl)cc4)cc23)c1F [vemurafenib]
Outline: as §1

[12] = compound: CCCS(=O)(=O)Nc1ccc(F)c(C(=O)c2c[nH]c3ncc(Cl)cc23)c1F
Outline: as §1

[13] = compound: CCN(CCCOc1ccc2c(Nc3cc(CC(=O)Nc4cccc(F)c4)[nH]n3)ncnc2c1)CCOP(=O)(O)O [barasertib]
Outline: as §1

[14] = compound: CC[C@@H]1C(=O)N(C)c2cnc(Nc3ccc(C(=O)NC4CCN(C)CC4)cc3OC)nc2N1C1CCCC1
Outline: as §1

[15] = compound: CC[C@@H]1C(=O)N(C)c2cnc(Nc3ccc(C(=O)N[C@H]4CC[C@H](N5CCN(CC6CC6)CC5)CC4)cc3OC)nc2N1C(C)C [volasertib]
Outline: as §1

[16] = compound: CCn1c(C(=O)N(C2CC2)C2CC2)cc2c3c(ncn3C)c(Nc3cc(C)n(C)n3)nc21
Outline: as §1

[17] = compound: CCn1cc(-c2ccnc3[nH]c(-c4cccc(CN(C)C)c4)cc23)c(-c2ccc(NC(=O)N(C)C)cc2)n1
Outline: as §1

[18] = compound: CN1CCC(CNc2ccc3ncc(-c4cccc(OC(F)(F)F)c4)n3n2)CC1
Outline: as §1

[19] = compound: CN1CCN(CCOc2cc(OC3CCOCC3)c3c(Nc4c(Cl)ccc5c4OCO5)ncnc3c2)CC1 [saracatinib]
Outline: as §1

[20] = compound: CN1CCN(c2nc(C3=C(c4c[nH]c5ccccc45)C(=O)NC3=O)c3ccccc3n2)CC1 [sotrastaurin]
Outline: as §1

UniProt Q6ZT12, sequence (Q6ZT12 whole entry, looked up): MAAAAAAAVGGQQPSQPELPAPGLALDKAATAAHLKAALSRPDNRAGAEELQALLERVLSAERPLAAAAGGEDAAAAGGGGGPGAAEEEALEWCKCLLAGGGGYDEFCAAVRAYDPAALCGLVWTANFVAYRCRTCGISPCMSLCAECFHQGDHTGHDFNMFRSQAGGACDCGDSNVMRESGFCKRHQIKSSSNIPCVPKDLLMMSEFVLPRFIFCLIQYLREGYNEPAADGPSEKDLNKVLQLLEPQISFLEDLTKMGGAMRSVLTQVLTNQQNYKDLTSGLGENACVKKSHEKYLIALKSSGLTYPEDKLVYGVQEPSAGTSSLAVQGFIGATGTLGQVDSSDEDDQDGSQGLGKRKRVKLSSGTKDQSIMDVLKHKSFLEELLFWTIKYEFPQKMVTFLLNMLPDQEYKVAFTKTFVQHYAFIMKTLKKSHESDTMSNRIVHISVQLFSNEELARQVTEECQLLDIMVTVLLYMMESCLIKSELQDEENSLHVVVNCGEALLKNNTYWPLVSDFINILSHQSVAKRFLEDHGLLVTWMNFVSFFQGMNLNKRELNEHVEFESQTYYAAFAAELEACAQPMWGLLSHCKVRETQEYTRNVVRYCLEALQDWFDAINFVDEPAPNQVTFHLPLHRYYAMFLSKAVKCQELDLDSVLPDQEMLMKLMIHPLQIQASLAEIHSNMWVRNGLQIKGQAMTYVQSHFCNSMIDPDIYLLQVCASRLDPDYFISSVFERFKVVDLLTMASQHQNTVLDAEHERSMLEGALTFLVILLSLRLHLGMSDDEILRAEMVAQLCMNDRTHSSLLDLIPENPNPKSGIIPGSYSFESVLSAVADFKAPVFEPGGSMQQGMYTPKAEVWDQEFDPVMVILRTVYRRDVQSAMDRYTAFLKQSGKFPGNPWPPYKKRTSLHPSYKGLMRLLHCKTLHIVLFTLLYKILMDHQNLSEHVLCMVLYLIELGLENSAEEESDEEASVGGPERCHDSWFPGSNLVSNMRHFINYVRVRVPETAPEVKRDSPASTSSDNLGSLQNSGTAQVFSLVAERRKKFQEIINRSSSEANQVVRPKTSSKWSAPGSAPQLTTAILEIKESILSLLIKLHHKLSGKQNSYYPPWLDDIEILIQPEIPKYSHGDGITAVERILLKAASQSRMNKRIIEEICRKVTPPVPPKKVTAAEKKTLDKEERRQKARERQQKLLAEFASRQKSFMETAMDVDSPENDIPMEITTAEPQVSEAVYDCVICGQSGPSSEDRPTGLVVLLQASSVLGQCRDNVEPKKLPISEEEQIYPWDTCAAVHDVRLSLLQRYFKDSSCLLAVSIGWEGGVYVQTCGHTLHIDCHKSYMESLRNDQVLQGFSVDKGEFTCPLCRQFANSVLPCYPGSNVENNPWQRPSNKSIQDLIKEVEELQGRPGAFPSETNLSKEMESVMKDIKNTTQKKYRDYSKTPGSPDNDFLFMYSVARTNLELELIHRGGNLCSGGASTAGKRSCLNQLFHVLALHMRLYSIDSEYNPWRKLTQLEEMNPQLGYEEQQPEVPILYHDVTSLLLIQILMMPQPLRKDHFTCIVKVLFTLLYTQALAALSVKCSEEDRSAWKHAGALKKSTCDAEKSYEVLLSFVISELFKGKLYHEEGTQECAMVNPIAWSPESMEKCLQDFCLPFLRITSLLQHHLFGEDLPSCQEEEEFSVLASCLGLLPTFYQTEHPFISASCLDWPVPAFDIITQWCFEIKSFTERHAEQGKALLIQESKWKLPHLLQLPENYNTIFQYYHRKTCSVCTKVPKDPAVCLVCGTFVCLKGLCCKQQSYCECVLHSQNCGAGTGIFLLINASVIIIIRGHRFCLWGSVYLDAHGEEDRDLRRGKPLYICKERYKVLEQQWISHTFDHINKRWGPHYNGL
UniProt Q8NG68, sequence (Q8NG68 whole entry, looked up): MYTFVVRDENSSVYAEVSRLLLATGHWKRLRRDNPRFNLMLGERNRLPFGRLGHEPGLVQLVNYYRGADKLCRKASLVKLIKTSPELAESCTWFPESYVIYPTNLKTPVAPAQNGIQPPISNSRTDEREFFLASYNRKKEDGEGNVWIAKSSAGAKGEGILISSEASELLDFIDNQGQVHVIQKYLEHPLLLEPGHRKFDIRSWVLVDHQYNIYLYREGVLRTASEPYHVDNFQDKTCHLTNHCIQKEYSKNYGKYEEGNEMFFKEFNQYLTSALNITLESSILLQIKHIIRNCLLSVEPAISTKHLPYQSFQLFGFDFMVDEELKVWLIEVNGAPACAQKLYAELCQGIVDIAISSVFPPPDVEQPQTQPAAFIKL
UniProt Q9H5L6, sequence (Q9H5L6 whole entry, looked up): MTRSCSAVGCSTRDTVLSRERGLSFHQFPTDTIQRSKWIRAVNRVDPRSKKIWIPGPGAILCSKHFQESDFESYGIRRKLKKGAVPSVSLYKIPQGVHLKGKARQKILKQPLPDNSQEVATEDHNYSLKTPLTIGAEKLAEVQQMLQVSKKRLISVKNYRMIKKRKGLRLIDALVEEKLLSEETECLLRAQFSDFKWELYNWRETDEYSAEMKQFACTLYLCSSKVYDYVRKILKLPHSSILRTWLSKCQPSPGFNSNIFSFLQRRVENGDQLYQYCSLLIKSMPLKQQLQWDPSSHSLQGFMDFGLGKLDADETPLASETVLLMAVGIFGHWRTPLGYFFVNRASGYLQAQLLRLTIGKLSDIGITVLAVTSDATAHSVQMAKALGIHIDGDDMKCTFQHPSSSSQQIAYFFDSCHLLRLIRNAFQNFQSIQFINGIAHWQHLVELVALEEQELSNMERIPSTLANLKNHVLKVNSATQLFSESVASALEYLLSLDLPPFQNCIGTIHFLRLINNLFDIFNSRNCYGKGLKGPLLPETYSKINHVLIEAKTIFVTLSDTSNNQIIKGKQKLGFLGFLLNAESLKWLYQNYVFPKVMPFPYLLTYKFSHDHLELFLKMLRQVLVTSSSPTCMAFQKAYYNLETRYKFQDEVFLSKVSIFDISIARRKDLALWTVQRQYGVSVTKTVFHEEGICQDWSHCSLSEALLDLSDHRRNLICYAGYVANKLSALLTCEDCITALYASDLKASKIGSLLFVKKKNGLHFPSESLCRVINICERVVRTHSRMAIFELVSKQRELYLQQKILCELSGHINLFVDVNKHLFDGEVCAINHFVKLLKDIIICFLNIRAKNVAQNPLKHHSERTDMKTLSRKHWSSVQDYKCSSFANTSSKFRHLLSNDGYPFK
UniProt P21580, sequence (P21580 whole entry, looked up): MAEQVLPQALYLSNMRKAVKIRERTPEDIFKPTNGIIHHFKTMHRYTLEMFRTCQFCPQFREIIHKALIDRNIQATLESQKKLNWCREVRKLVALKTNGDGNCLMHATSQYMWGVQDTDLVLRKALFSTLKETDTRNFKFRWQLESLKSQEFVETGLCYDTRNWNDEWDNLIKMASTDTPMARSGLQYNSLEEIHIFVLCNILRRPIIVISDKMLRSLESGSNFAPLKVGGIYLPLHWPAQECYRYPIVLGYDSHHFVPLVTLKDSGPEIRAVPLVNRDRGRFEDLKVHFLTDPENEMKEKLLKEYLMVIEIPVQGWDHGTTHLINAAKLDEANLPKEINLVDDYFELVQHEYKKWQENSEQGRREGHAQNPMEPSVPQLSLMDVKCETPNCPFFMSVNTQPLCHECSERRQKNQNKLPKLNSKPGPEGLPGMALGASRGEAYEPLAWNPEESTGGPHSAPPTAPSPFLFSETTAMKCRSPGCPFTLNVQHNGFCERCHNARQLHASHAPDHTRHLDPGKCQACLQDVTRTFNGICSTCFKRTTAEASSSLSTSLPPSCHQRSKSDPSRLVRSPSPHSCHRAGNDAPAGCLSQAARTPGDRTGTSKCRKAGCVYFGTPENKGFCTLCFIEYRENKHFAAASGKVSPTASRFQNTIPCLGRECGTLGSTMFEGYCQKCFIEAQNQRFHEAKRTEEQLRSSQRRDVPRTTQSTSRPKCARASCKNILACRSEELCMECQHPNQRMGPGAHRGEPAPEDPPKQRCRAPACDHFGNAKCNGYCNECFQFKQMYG
UniProt Q13769, sequence (Q13769 whole entry, looked up): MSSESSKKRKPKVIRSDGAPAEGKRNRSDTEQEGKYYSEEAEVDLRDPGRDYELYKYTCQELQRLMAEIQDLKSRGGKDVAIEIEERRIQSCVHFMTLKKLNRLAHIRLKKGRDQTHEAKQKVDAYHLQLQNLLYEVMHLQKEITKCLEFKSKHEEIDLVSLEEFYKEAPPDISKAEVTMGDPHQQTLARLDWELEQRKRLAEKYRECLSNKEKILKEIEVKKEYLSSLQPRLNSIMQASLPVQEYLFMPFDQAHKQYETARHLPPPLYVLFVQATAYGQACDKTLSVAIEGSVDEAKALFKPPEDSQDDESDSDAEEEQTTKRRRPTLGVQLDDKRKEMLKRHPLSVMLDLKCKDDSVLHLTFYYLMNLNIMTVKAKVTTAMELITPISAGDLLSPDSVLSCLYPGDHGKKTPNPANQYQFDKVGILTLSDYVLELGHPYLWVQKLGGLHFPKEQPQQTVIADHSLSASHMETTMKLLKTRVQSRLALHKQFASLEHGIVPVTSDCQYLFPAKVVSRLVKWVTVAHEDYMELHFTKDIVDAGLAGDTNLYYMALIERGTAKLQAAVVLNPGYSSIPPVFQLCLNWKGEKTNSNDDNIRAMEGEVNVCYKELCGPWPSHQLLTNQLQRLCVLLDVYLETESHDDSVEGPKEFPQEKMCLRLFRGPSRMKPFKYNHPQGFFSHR
UniProt P67936, sequence (P67936 whole entry, looked up): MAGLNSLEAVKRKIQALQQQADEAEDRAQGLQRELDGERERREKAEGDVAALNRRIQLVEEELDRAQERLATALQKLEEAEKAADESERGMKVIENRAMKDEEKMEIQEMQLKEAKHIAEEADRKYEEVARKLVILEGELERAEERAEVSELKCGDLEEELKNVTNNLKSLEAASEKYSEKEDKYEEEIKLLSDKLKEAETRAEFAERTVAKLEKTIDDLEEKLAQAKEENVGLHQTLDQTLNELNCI
UniProt P51668, sequence (P51668 whole entry, looked up): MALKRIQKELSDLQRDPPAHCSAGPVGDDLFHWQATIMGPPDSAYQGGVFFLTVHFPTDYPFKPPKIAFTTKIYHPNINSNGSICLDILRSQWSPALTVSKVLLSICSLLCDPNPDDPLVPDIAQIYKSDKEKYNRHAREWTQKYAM

| Target | log2 fold change [1] | log2 fold change [2] | log2 fold change [3] | log2 fold change [4] | log2 fold change [5] | log2 fold change [6] | log2 fold change [7] | log2 fold change [8] | log2 fold change [9] | log2 fold change [10] | log2 fold change [11] | log2 fold change [12] | log2 fold change [13] | log2 fold change [14] | log2 fold change [15] | log2 fold change [16] | log2 fold change [17] | log2 fold change [18] | log2 fold change [19] | log2 fold change [20] |
| --- | --- | --- | --- | --- | --- | --- | --- | --- | --- | --- | --- | --- | --- | --- | --- | --- | --- | --- | --- | --- |
| TYW3 (UniProt Q6IPR3) | -0.052 | -0.054 | -0.016 | -0.081 | 0.043 | -0.015 | -0.021 | 0.025 | 0.01 | -0.004 | 0.024 | 0.017 | 0.017 | 0.038 | -0.002 | -0.02 | -0.218 | 0.031 | -0.031 | -0.003 |
| TTMP isoform 3 (UniProt Q5BVD1) | 0.09 | 0 | -0.034 | -0.22 | -0.038 | -0.091 | -0.02 | 0.296 | -0.004 | -0.099 | 0.227 | 0.029 | -0.025 | 0.122 | 0.031 | -0.182 | -0.88 (active) | 0.316 | 0.012 | -0.029 |
| TNPO3 (UniProt Q9Y5L0) | -0.008 | 0.015 | 0.003 | -0.023 | -0.033 | -0.006 | 0 | -0.015 | 0.003 | 0.008 | 0.024 | 0.003 | 0.019 | 0.009 | -0.008 | 0.008 | 0.005 | 0.023 | -0.001 | -0.004 |
| UBE2D1 (UniProt P51668) | -0.033 | 0.017 | -0.009 | 0.073 | 0.01 | -0.03 | -0.007 | -0.002 | 0.043 | -0.007 | -0.013 | 0.022 | 0.014 | 0.012 | -0.046 | 0.089 | 0.007 | -0.025 | 0.043 | -0.021 |
| THOC5 (UniProt Q13769) | 0.023 | 0.004 | 0.015 | -0.011 | 0.008 | -0.011 | -0.002 | 0.004 | 0.018 | -0.001 | 0.005 | 0.013 | -0.023 | -0.031 | -0.008 | 0.008 | 0.02 | -0.008 | 0.024 | 0.013 |
| UBR3 isoform 4 (UniProt Q6ZT12) | -0.002 | -0.023 | 0.107 | -0.009 | 0.005 | 0.006 | -0.055 | -0.016 | 0.013 | 0.021 | 0.035 | -0.001 | 0.026 | -0.033 | -0.091 | -0.011 | -0.015 | -0.044 | 0.044 | 0.009 |
| TTL (UniProt Q8NG68) | 0.014 | 0.101 | -0.029 | 0.037 | 0.018 | 0.016 | -0.065 | 0.063 | 0.063 | -0.074 | -0.066 | 0.053 | 0 | -0.231 | -0.116 | 0.021 | 0.009 | -0.044 | -0.068 | 0.078 |
| TPM4 (UniProt P67936) | -0.019 | -0.021 | 0.003 | -0.023 | -0.023 | -0.038 | 0.012 | 0.01 | 0.013 | 0.006 | -0.025 | 0.009 | 0.047 | 0.125 | 0.055 | 0.018 | 0.037 | -0.007 | 0.002 | 0.013 |
| TUBA1C (UniProt Q9BQE3) | -0.001 | 0.017 | 0.007 | -0.043 | 0.032 | 0.015 | -0.035 | -0.012 | 0.043 | 0.009 | 0.036 | 0.026 | 0.013 | 0.009 | -0.059 | -0.029 | -0.082 | 0.022 | 0.054 | 0.044 |
| TUBA1B (UniProt P68363) | -0.012 | 0.008 | 0.025 | 0.003 | 0.021 | -0.011 | -0.003 | 0.018 | 0.022 | 0.005 | 0.009 | 0 | 0.013 | -0.02 | -0.046 | 0.013 | -0.008 | -0.011 | 0.003 | 0.017 |
| TGFBRAP1 (UniProt Q8WUH2) | 0.002 | 0.022 | 0.011 | 0.025 | -0.014 | 0.007 | 0.015 | -0.005 | 0.009 | -0.012 | -0.031 | 0.02 | 0.031 | -0.069 | -0.062 | 0.049 | 0 | -0.075 | 0.005 | -0.001 |
| TBCE (UniProt Q15813) | -0.027 | 0.004 | 0.037 | 0.01 | -0.004 | 0.003 | 0.004 | -0.007 | 0.025 | -0.016 | 0.04 | 0.015 | 0.024 | -0.065 | -0.082 | 0.048 | -0.044 | -0.023 | 0.013 | 0.001 |
| TRIM65 (UniProt Q6PJ69) | 0.053 | 0.073 | 0.046 | -0.035 | 0.005 | 0.047 | 0.006 | 0.006 | 0.003 | -0.063 | 0.025 | 0.085 | 0.013 | 0.026 | -0.076 | 0 | -0.056 | 0.008 | -0.022 | 0.022 |
| TBL2 (UniProt Q9Y4P3) | 0.014 | 0.059 | 0.005 | -0.001 | 0 | 0.045 | 0.031 | -0.008 | 0.03 | 0.05 | -0.016 | -0.013 | -0.015 | -0.029 | -0.034 | -0.045 | -0.029 | 0.022 | 0.027 | 0.001 |
| TNFAIP3 (UniProt P21580) | -0.123 | -0.1 | -0.056 | 0.005 | -0.045 | 0.003 | 0.016 | -0.035 | 0.068 | 0.053 | – | 0.004 | -0.015 | -0.412 | -0.063 | 0.051 | -0.009 | 0.017 | 0.029 | -0.006 |
| THAP9 (UniProt Q9H5L6) | 0.038 | -0.061 | -0.168 | -0.332 | – | – | -0.199 | 0.234 | 0.017 | -0.087 | 0.199 | 0.07 | 0.117 | 0.309 | 0.088 | -0.401 | -0.66 (active) | 0.151 | 0 | 0.076 |
